Source: PubChem
An excerpt weighted towards active compounds, which were near 3% of everything screened.
SNCA expr inh – SNCA gene expression inhibition | HEK-293 SNCA-luciferase knock-in, luminescence, 24 h | Potency, µM (titrated, usually from 57.2 µM), most hits filed as inhibitors | 140,000 tested, 0.17% active; further: nearly all actives have a fitted effect of over 45% in size
KDM5B inhibitor – blocks human KDM5B histone demethylase activity; Q9UGL1; KDM5B demethylase, FDH-coupled NADH fluorescence (FDH is formaldehyde dehydrogenase); Potency, µM (doses to about 57.7 µM), most hits filed as inhibitors; 220,000 tested, 2.6% active; AID 1347165; further: nearly all actives have a fitted effect of over 70% in size
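Inhibition is measured as reduced NADH fluorescence generation from FDH coupling to formaldehyde release. Truncated KDM5BΔAP at 200 nM final acts on H3K4me3 peptide (12.5 µM in substrate mix) in pH 7.5 HEPES buffer with Tween-20, 30 min, room temperature.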
IP6K1 inh – inhibitors of human IP6K1; activity change, % (series mostly up to about 58 µM); AID 1645851; 140,000 tested, 0.81% active; IP6K1 kinase, ADP-Glo luminescence, 2 h; stronger effect = lower value; Q92551; in the data active means activity change below about -25%
Target sequence (Q92551 whole entry, looked up): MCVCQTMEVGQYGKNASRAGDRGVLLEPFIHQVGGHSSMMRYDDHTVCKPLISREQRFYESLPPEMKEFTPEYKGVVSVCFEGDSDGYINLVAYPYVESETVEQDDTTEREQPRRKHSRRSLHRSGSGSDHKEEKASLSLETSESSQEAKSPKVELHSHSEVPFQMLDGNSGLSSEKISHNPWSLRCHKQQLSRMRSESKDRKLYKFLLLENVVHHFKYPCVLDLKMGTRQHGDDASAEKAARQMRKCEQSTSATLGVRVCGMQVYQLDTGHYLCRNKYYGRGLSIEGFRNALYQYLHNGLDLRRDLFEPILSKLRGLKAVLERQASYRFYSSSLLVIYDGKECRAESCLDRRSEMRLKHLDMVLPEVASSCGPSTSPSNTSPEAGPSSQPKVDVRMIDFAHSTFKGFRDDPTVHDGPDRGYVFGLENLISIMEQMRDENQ
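ADP-Glo luminescence measures ADP made by human IP6K1 during a 2 h RT reaction with ATP/IP6 (mix at 1.3 mM/130 uM); top library doses 57.5 and 19.1 uM final.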
HEK293 viab – cell viability loss counter-screen; HEK-293-SNCA-luc viability, GF-AFC fluorescence, 24 h; Potency, µM (highest dose often 57.1 µM), usual class: cytotoxic; 150,000 tested, 0.12% active; AID 1671193; further: nearly all actives have a fitted effect of over 30% in size
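Cytotoxicity counterscreen: after 24 h compound treatment of genome-edited SNCA-luciferase HEK-293 cells, live-cell protease substrate GF-AFC read by fluorescence after 30 min; activity scaled between DMSO (0%) and medium-only (-100%), curves Hill-fitted.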
Of the large screens only hits and unclear results are named; the others gave an inactive call. Unless noted, the call rests on the fitted dose curve; in most records, active means well fitted curve in the direction sought with a large enough effect; inconclusive means small, poorly fitted or top-dose-only effect, or another doubt; inactive means no such curve, though single readings can be large; an effect the other way counts as inactive or inconclusive.

CC1(CNCc2ccccc2)COc2ccc(C(=O)NCc3ccncc3)cc2N1 (stereo not given)	KDM5B inhibitor inconclusive
Cc1ccc(C#N)c(N2CCC(c3nnc(Cn4cncn4)n3C)CC2)n1	KDM5B inhibitor 28µM
O=C(NC1CCN(c2nccc(Nc3ccccc3F)n2)CC1)C1CCCC1	none (no result: KDM5B inhibitor)
O=C(NC1CCCN(c2ccnc3ccnn23)C1)c1ccc2c(c1)OCO2 (stereo not given)	HEK293 viab inconclusive (no result: KDM5B inhibitor)
COc1cc(-c2nc(-c3c(C)noc3C)cc3[nH]c(C)cc23)ccn1	KDM5B inhibitor 32µM
O=C(NCc1nnc2c(-c3nc(C4CC4)no3)cccn12)C1CCC1	KDM5B inhibitor 28.2µM
CCCOCCNC(=O)c1c(C)noc1-c1cc(OC)cc(OC)c1	none
COc1ccc(-c2coc3cc(O)cc(O)c3c2=O)cc1	SNCA expr inh inconclusive (no result: KDM5B inhibitor, IP6K1 inh)
CC(C)NC(=O)CSc1cc(C(=O)NC2CC2)c2ccccc2n1	none (no result: SNCA expr inh, IP6K1 inh, HEK293 viab)
Cc1ccc(NC(=O)N2CCc3c(c4cc(F)ccc4n3C)C2)cc1	KDM5B inhibitor 14µM, HEK293 viab inconclusive
O=C(N[C@@H]1CN(C(=O)Nc2ccc(F)cc2)CCC[C@H]1O)c1ccc(OCCN2CCCC2)cc1	KDM5B inhibitor 28µM
O=C(c1cnccn1)N1CCC([C@@H]2CNC[C@H]2CO)CC1	SNCA expr inh inconclusive, KDM5B inhibitor 14µM
Cc1cc(F)ccc1-c1[nH]nc2ncc(-c3ccc([S+](C)(=O)[O-])cc3)nc12	SNCA expr inh inconclusive, KDM5B inhibitor 35µM
CCNc1ncnc2sc3c(c12)CCN(Cc1ccncc1)C3	KDM5B inhibitor 25µM
CC1(C)NC(=O)N(CCC(=O)N2CCc3c(nc4cc(-c5ccccc5)[nH]n4c3=O)C2)C1=O	KDM5B inhibitor 28.2µM
COc1ccccc1CCC(=O)NC(C)C(=O)N1CCN(c2ccccn2)CC1 (stereo not given)	KDM5B inhibitor 25µM
O=C(CCc1ccccc1)N1CCN(c2cc(-c3cccs3)[nH]n2)CC1	KDM5B inhibitor inconclusive
O=C(Nc1ccc(C2(C(=O)N3CCN(c4ccccn4)CC3)CCCCC2)cc1)C1CC1	KDM5B inhibitor 28µM
COc1ccc2c(C)c(CCC(=O)Nc3nc4ccccc4[nH]3)c(=O)oc2c1	none (no result: SNCA expr inh, IP6K1 inh, HEK293 viab)
OC[C@H]1CCN(Cc2ccc(-c3cccc(Cl)c3Cl)o2)C[C@@H]1O	HEK293 viab inconclusive
CC(C)NC(=O)C1CCC(=O)N1C1CCN(C(=O)C2CCC2)CC1 (stereo not given)	none (no result: KDM5B inhibitor)
CN(C)CCN(Cc1ccc(-c2ccc(CNCCc3ccccc3)cc2)cc1)C(=O)CCC1CCCC1	HEK293 viab 19µM (no result: SNCA expr inh, KDM5B inhibitor)
Cc1c(-c2cccc(NC(=O)Cc3ccccc3)c2)nc2ncccn12	KDM5B inhibitor inconclusive
CNC(=O)c1cc(-c2ccnc(NC(C)=O)c2)cc2c1OCCN2Cc1cccnc1	KDM5B inhibitor 40µM
O=[S+]1([O-])c2ccccc2C(OCc2ccccc2)CN1c1c(Cl)cccc1Cl (stereo not given)	none (no result: SNCA expr inh, KDM5B inhibitor, HEK293 viab)
COc1cc(O)ccc1-c1nc2ccc(Br)cn2c1Nc1ccccc1C	SNCA expr inh inconclusive, KDM5B inhibitor inconclusive, HEK293 viab 14µM
COC(=O)c1cc(C#N)c(N2CC[C@H](CO)[C@@H](O)C2)nc1C	KDM5B inhibitor 25µM
Cc1csc(NC(=O)c2cnc3c(c2)N(C(=O)Cc2ccc(C(C)C)cc2)CCC3)n1	SNCA expr inh inconclusive, KDM5B inhibitor 32µM, HEK293 viab inconclusive
C=CCO[C@@H]1CCN2C(=O)c3cc(-c4ccc(OC)cc4)ccc3NC(=O)[C@H]12	KDM5B inhibitor 35µM
COC(=O)[C@@H]1Cc2nc[nH]c2CN1Cc1ccc(C)cc1	KDM5B inhibitor inconclusive
Cc1cc2cc(-c3c(C)noc3C)nc(Nc3ccccn3)c2o1	KDM5B inhibitor inconclusive
O=C(NC1CCCCCC1)c1nc2sccn2c1-c1ccc(C(F)(F)F)cc1	SNCA expr inh inconclusive (no result: KDM5B inhibitor)
CN(C)CC(C)(C)NC(=O)c1csc2nc(-c3cccc(C(F)(F)F)c3)cn12	KDM5B inhibitor inconclusive
COc1ccc(NC(=O)N2CCCC3(C2)Nc2cccnc2NC3=NC2CCCC2)c(C)c1 (stereo not given)	KDM5B inhibitor 25.1µM
O=C1[C@@H]2C[C@@H](CN2Cc2ccc(Cl)cc2)Oc2ccccc2N1CC1CC1	SNCA expr inh inconclusive, HEK293 viab inconclusive
